# In the library only some 9.4% were active in any assay of this set; here they are far more common.
# IMPase Li inh = cell-permeable IMPase inhibitors with lithium potentiation; CHO-M1 cells, IP1 TR-FRET (IP-One), carbachol + lithium; Potency, µM (series often up to 59.4 µM), without a hit: at the highest dose activity, negative = IMPase inhibition, most hits filed as inhibitors; actives 0.35% (n = 210,000);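 further: IP1 builds up when IMPase is blocked and the TR-FRET signal falls; potency means the concentration at half of the fitted maximal effect; plate controls were basal vehicle for no effect and high inhibitor control for full effect; nearly all actives have a fitted effect of over 50% in size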
#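 Concentration–response in CHO-M1 cells, lithium-potentiated; 30 min at 37C. IP1 detected by competitive TR-FRET after 10 min lysis at RT. Hill-fitted AC50.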
# ALDH1A1 inh = ALDH1A1 (human) enzyme inhibition | Purified ALDH1A1, NADH fluorescence, propionaldehyde substrate | P00352 | Potency, µM (doses to about 75.3 µM), without a hit: at the highest dose activity, negative = inhibition, actives largely listed as inhibitors | actives 7.3% (n = 220,000); active means well fitted inhibition curve with a large enough effect, not every such curve was filed as active; inconclusive means small, poorly fitted or top-dose-only effect, or another doubt; inactive means no such curve, though single readings can be large or run the other way;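 further: potency means the concentration at half of the fitted maximal effect; plate controls were no enzyme wells and a reference inhibitor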
# Target sequence (P00352 whole entry, looked up): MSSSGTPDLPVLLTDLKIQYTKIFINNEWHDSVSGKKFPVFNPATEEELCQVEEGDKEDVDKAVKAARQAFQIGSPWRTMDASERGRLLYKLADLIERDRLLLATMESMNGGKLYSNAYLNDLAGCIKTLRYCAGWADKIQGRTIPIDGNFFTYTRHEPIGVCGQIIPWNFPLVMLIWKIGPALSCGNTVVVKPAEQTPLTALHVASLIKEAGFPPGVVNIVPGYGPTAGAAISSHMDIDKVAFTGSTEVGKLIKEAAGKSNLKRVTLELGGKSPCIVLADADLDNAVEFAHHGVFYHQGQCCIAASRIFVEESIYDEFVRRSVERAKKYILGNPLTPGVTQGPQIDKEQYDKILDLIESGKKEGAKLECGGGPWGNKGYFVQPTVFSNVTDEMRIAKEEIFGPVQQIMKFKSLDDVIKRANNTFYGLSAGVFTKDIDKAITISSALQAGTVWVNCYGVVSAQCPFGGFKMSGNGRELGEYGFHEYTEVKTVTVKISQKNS
# HPGD inh = inhibitors of human 15-hydroxyprostaglandin dehydrogenase (HPGD) | actives 4.3% (n = 150,000) | AID 894 | purified HPGD, NADH fluorescence kinetic, PGE2 substrate | P15428 | Potency, µM, for inactives: at the highest dose activity change, negative = inhibition, hits mostly inhibitors; active means well fitted inhibition curve with a large enough effect, not every such curve was filed as active; inconclusive means small, poorly fitted or top-dose-only effect, or another doubt; inactive means no such curve, though single readings can be large or run the other way; further: potency means the concentration at half of the fitted maximal effect; on the % scale 0 is the no-effect control and ±100 the full control effect
#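 20 nM HPGD preincubated 15 min at room temperature with compound in 50 mM Tris-HCl pH 8, 0.01% Tween 20. Started with 1 mM NAD+ and 30 uM prostaglandin E2; NADH fluorescence (360/450 nm) read 5 times over 30-s intervals, last minus first.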
# HTT ATP protect = cytoprotection in Huntington HTT-Q103 PC12 cell model; PC12 HTT-Q103 induced, cytoprotection, ATP luminescence, 40 h; Potency, µM (top dose mostly 56.4 µM), for inactives: cytoprotection (ATP increase), usual class: activators; actives 0.14% (n = 230,000); further: potency means the concentration at half of the fitted maximal effect; % of control where 0% means no effect; nearly all actives have a fitted effect of over 45% in size
#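 PC12 cells stably carrying ecdysone-inducible Htt exon 1 (Q103)–GFP were induced with 100 nM tebufenozide (final) alongside library compounds in a dose series. Cytoprotection was scored as retained ATP by ATPlite luminescence.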
# IMPase cell inh = membrane-permeable compound that blocks inositol monophosphatase | 120,000 tested, under 10 active | AID 901 | CHO-M1 cells, IP1 accumulation, HTRF TR-FRET ratio | inhibition (IP1 accumulation), % at 46.1 µM; active means well fitted curve in the direction sought with a large enough effect in the signal ratio, not every such curve was filed as active; inconclusive means small, poorly fitted or top-dose-only effect, or a change in a side signal; inactive means no such curve, though single readings can be large or run the other way; the % refers to the signal ratio;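 further: cells stimulated with carbachol in lithium chloride buffer; plate controls were DMSO basal wells for no effect and reference inhibitor wells for full effect; higher means more IMPase inhibition seen as more IP1 and lower FRET ratio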
# Target sequence (P97697 whole entry, looked up): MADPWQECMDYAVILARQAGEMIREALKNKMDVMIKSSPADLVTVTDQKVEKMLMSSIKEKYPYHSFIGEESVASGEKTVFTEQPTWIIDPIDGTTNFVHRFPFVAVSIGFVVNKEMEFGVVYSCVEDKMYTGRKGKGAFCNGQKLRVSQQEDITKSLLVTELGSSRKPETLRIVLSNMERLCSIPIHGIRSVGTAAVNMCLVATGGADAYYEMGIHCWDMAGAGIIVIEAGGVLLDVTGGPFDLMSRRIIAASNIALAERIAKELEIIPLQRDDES
#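 The IP-One HTRF competitive assay in carbachol-stimulated CHO-M1 cells quantifies cellular IP1. Compounds spanned up to 46 uM final, and activity is expressed as AC50 from concentration-response fits of the ratio and donor data.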
# HTT aggregate = inhibitors of mutant huntingtin aggregate formation in PC12 cells | PC12 HttQ103-GFP aggregates, Acumen cytometry, 40 h | Potency, µM (titrated, usually from 46.1 µM), inactives show at the top dose activity change, negative = inhibition, most hits filed as inhibitors | actives 1.1% (n = 220,000); further: potency means the concentration at half of the fitted maximal effect; on the % scale 0 is the no-effect control and ±100 the full control effect; nearly all actives have a fitted effect of over 60% in size
#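 Ecdysone-promoter PC12 model expressing HTT exon 1 Q103 fused to GFP, induced by tebufenozide at 100 nM final. Compounds titrated; aggregates sized 1–25 µm scored on a 488 nm laser cytometer.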
# * hit, by the source's call; ? = inconclusive; · = not tested or not shown; [ ] = another dose, or the depositor's remark. Unless noted, the call rests on the fitted dose curve; in most records, active means well fitted curve in the direction sought with a large enough effect; inconclusive means small, poorly fitted or top-dose-only effect, or another doubt; inactive means no such curve, though single readings can be large; an effect the other way counts as inactive or inconclusive.
SMILES,IMPase Li inh,ALDH1A1 inh,HPGD inh,HTT ATP protect,IMPase cell inh,HTT aggregate
Cn1cnnc1Sc1ccc(/C=C(\CC(=O)O)c2nc3ccccc3s2)cc1[N+](=O)[O-],·,20µM*,·,15%[10 µM],·,4%[9.22 µM]
Cc1nnc(C)c2c(C)n(-c3ccc(Br)cc3)c(C)c12,14%[38.3 µM],4%,2%,3%,-4,3%
O=S(=O)(c1ccc(NC(=S)NCCc2ccccc2)cc1)N1CCOCC1,-3%,-13%,-5%,31%[10 µM],·,-7%
CCNc1ccc(C(=O)OCC(=O)NCCN2C(=O)CSC2=O)cc1[N+](=O)[O-],18%,3.5µM*,·,?,·,5%
COc1ccc2[nH]cc(CCNc3ncncc3-c3c(C)noc3C)c2c1,9%,2%,·,?,·,·
C/C(=N\NC(=O)COc1ccccc1-c1ccccc1)c1ccccn1,32%,2.5µM*,·,5%[10 µM],·,15%
Cc1ccc2c(c1)c(=O)c1ccccc1n2CCCC(=O)Nc1ccc(F)cc1F,·,·,·,·,-2,·
CCN(CC)CCNC(=O)c1c(C)n(-c2ccccc2)c2cc(Br)c(OC)cc12,-27%[38.3 µM],0.63µM*,-6%,-86%,6,?
CC(=O)Nc1cccc(C(=O)N/N=C/c2ccccc2F)c1,-7%,4%,35µM*,-17%[10 µM],·,-3%
CCOC(=O)c1c(NC(=O)CCCOc2ccc(Cl)cc2)sc2c1CCC2,·,·,·,·,-7,·
NC(=O)c1cc2ccc(O)cc2oc1=Nc1ccccc1,-6%[38.3 µM],?,?,-21%,0,7.1µM*
Nc1ccc2cc3ccc(N)cc3nc2c1,·,·,·,-17%,·,13µM*
CN(C)S(=O)(=O)c1cccc(NC(=O)c2cc(-c3cccs3)nn2-c2ccccc2)c1,13%,22µM*,?,-3%[0.074 µM],·,-10%
Cc1ccc(-c2onc3ccc(Cl)cc23)cc1,8%,-1%,-5%,20%[0.074 µM],·,-25%
CC(C)C[C@@H](CC(=O)N[C@@H](CCC(=O)O)CC(=O)O)NC(=O)[C@@H]1CNCC[C@H]1NC(=O)C[C@@H](NC(=O)C[C@H](CO)NC(=O)[C@@H]1CCCC[C@H]1N)C(C)C,8%,13%,-3%,7%[1.9 µM],·,·
CC(C)(C)N1C(=O)[C@H]2[C@@H]3[C@H](O)[C@H](O)CC(=O)[C@H]3CC[C@H]2C1=O,·,7%[13.5 µM],·,-17%[10 µM],·,·
O=C(CCc1ccc(S(=O)(=O)NCCc2ccccc2)cc1)NCc1ccco1,14%,5µM*,-12%,-9%[1.9 µM],9,9%
COC(=O)c1ccccc1Nc1cc(C)nc2nc(C)nn12,8%,22%,1µM*,-8%,·,-5%
O=C(NC(=S)Nc1ccc(N2CCCCC2)c(Cl)c1)c1ccc2c(c1)OCCO2,8%[38.3 µM],10µM*,?,?,7,-13%
CC1CCCN(c2nc3c(c(=O)[nH]c(=O)n3C)n2CCSc2nc3ccccc3o2)C1 (stereo not drawn),6%[38.3 µM],5%,-10%,-15%,6,9%
CCC(=O)Nc1ccc(NC(=S)Nc2ccccc2)cc1,-5%,?,-3%,·,·,-4%
Nc1ccc2c(c1)C(=O)c1ccccc1C2=O,11%,?,-8%,-41%,·,·
C[N+](C)([O-])CCC=C1c2ccccc2CCc2ccccc21,11%,7%[13.5 µM],-1%,-12%[10 µM],·,·
N#CCCn1c(=O)c(-c2cccc(C#N)c2)nc2cnc(Oc3cccc(Cl)c3)nc21,11%,?,·,0%,·,·
CCN(CC)S(=O)(=O)c1cccc(NC(=O)/C=C/c2cccc([N+](=O)[O-])c2)c1,21%,7.9µM*,-12%,26%[10 µM],-1,-17%
SMILES,IMPase Li inh,ALDH1A1 inh,HPGD inh,HTT ATP protect,IMPase cell inh,HTT aggregate
COc1ccc(C(=O)N2CCC(C(=O)c3c(C)cc(C)cc3C)CC2)cc1,·,22µM*,·,4%[10 µM],·,-4%[9.22 µM]
COc1cccc(CNc2nc3ccccc3n2CCN2CCCCC2)c1OC,18%,6%,-11%,0%[10 µM],6,13µM*
CCOc1ccccc1-n1c(SCC(=O)NC)nnc1-c1ccco1,5%[38.3 µM],7%,-5%,-16%,3,1%
CN(Cc1ccco1)c1ncnc2ccc(-c3ccccc3Cl)cc12,5%,?,·,-100%,·,·
COc1ccc(S(=O)(=O)NCC(c2cccnc2)N2CCN(c3ccccc3)CC2)cc1C (stereo not drawn),7%[38.3 µM],13µM*,-16%,-6%,8,4%[9.22 µM]
CC(=O)OCCCNc1cc(Sc2ccc(C)cc2)c2nonc2c1[N+](=O)[O-],5%,-13%,-22%,17%[10 µM],1,?
O=C1[C@H]2[C@H]3[C@H](O)[C@H](O)C/C(=N/OCc4ccccc4)[C@@H]3CC[C@@H]2C(=O)N1c1cccc(Oc2ccccc2)c1,·,-12%[13.5 µM],·,-172%[10 µM],·,·
CS(=O)Cc1cc(Sc2ccccc2)nc(-c2ccncc2)n1 (stereo not drawn),-8%,8.9µM*,·,-30%,·,3%
CC(C)CCNC(=O)CNC(=O)c1cccs1,-14%[38.3 µM],5%,-1%,-2%,1,11%
Cc1ccc(-n2nnnc2SCC(=O)c2cc(C)n(CC3CCCO3)c2C)cc1 (stereo not drawn),9%[38.3 µM],0%,-2%,-26%,2,-6%
COC(=O)/C(C#N)=C/c1c(N2CCN(Cc3ccc4c(c3)OCO4)CC2)nc2c(C)cccn2c1=O,·,·,·,12%[10 µM],·,13%[9.22 µM]
COC(=O)c1c(NC(=O)c2cc3ccccc3c(=O)o2)sc2c1CCCC2,·,·,·,·,1,·
Cn1cnc(S(=O)(=O)Nc2cc(-c3ccc(Cl)cc3)nn2C)c1,·,6%,·,6%[10 µM],·,-3%[9.22 µM]
C=CCn1c(SCC(=O)C(C)(C)C)nnc1-c1ccccn1,9%,?,-21%,-18%[0.074 µM],2,4%
COc1ccc2c(c1)O[C@H](c1ccc3c(c1)OCO3)[C@@H](OC(=O)NCc1ccco1)C2=O,18%,-15%,-11%,-17%,·,·
C/C(CC(C)(C)c1ccccc1)=N\NS(=O)(=O)c1ccccc1,17%,13µM*,·,?,·,?
O=C1c2ccccc2C(=O)N1CCCCN(C(=O)c1ccc(Cl)s1)c1ccc(Cl)cc1,18%,4.5µM*,-17%,8%[10 µM],·,-31%
CCN(CC)c1ccc(C=N/C(C#N)=C(\N)C#N)cc1,11%[38.3 µM],11µM*,-1%,-5%,?,-1%
CSC1=NSC2=NC(=O)/C(=C/c3coc4ccc(O)cc4c3=O)C(=N)N12,1%,?,22µM*,·,·,-1%
COc1cccc(N2CCN(CC(=O)C34CC5CC(CC(C5)C3)C4)CC2)c1,2%[38.3 µM],16µM*,-8%,-7%,5,0%[9.22 µM]
N#CC1=C2N=C(N)c3ccccc3N2C2=C(C(=O)CCC2)C1c1ccc(F)cc1 (stereo not drawn),·,·,·,15%[10 µM],·,-11%[9.22 µM]
O/N=C\c1ccc(-c2ccccc2)o1,1%,2%,14µM*,-19%[10 µM],·,0%
COc1ccc(OC)c(C2CC(=O)N3CN(c4cccc(Cl)c4)CSC3=C2C#N)c1 (stereo not drawn),6%[38.3 µM],35µM*,-20%,-22%,4,-10%
O=C(/C=C/c1cccs1)Nc1nncs1,·,·,·,-6%[10 µM],·,13%[9.22 µM]
